Reference: ChEMBL document CHEMBL3988442, “University of Dundee, Small-Polar-MMV Screening Library” (2021)
For some assays here: Results with a measured potency or affinity are listed apart.

What was measured:
Design in all cases: scale not given: direction of the effect not stated beside the values
[1] = target: Protein translocase subunit SecA (Escherichia coli (strain K12)) (UniProt P10408); assay: Assay to Identify E. coli SecA ATPase Inhibitors; type: functional; details: 30 µM
[2] = target: T1, Ubiquitin-activating enzyme e1, putative (Leishmania donovani (strain BPK282A1)) (UniProt E9BSI1); assay: Leishmania donovani Ubiquitin Activating Enzyme (LdE1); type: functional; details: 30 µM
T1 sequence (whole entry): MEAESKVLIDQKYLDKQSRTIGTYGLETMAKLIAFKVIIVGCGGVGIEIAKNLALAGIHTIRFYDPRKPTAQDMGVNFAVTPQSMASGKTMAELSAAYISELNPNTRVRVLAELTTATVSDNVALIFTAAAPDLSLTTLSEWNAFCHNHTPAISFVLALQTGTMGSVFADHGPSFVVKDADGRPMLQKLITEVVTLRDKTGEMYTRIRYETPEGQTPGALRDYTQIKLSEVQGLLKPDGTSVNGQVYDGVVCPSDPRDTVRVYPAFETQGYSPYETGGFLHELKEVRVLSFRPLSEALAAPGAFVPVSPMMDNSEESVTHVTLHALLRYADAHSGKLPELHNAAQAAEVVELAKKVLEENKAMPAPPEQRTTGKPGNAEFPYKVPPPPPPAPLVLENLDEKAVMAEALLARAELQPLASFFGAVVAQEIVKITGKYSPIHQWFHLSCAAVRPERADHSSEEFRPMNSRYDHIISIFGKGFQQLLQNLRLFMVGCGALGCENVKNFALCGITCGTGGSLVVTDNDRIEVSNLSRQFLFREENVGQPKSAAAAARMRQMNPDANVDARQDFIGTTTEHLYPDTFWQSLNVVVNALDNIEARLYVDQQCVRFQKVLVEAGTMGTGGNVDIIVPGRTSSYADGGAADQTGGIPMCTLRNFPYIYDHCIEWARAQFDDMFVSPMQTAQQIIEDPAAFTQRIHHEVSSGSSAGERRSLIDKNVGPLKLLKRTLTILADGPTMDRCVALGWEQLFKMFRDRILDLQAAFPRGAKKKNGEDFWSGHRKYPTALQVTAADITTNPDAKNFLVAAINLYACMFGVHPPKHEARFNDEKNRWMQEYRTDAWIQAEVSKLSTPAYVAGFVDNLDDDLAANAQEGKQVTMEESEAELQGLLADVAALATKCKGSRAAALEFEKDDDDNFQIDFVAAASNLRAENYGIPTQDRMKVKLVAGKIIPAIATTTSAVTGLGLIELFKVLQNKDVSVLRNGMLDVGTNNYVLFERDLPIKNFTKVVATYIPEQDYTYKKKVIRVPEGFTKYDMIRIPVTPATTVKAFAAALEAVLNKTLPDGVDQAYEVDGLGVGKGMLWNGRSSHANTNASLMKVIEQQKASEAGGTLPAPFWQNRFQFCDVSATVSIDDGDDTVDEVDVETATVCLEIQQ

[3] = target: Sialic acid-binding Ig-like lectin 9 (Homo sapiens) (UniProt Q9Y336); assay: Hs-Siglec9 ALPHAscreen SOP 20170721; details: 10 µM
[4] = system: Trypanosoma cruzi; assay: Trypanosoma cruzi phosphomannomutase and mannose-1-phosphate guanylyltransferase assay; type: functional; details: 10 µM
[5] = target: T2, Arginase-2, mitochondrial (Homo sapiens) (UniProt P78540); assay: in vitro enzyme assay to detect the production of urea directly proportional to the activity of Arginase II; type: functional; details: 33.3 µM; note: in the data most compounds retested in dose-response had high values
T2 sequence (whole entry): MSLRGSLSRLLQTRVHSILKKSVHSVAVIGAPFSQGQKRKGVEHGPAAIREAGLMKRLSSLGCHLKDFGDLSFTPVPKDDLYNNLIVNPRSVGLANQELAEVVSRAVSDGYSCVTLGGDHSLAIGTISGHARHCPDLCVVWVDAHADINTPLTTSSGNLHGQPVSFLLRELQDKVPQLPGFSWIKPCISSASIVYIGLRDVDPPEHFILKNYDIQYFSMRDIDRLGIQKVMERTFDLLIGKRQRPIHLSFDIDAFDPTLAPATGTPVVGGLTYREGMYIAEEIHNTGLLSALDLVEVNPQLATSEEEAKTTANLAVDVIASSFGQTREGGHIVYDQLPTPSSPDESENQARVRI

[6] = target: T3, Proteasome subunit beta (Trypanosoma cruzi) (UniProt O96673); assay: Trypanosoma cruzi proteasome chymotrypsin-like activity (TcProtChymo) assay.; note: in the data most compounds retested in dose-response had high values; type: functional; details: 9.37 µM
T3 sequence (whole entry): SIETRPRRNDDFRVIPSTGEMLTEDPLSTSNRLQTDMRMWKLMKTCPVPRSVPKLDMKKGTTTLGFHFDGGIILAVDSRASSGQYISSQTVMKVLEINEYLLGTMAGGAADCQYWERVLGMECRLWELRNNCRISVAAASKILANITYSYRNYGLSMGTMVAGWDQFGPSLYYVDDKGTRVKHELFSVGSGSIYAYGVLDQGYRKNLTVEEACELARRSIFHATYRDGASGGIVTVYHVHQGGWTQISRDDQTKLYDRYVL

[7] = organism: Homo sapiens; assay: To identify inhibition of the IFN signalling (Jak-Stat) pathway via expression of an eGFP reporter gene under the control of an IFN-stimulated response element (ISRE) containing MxA promoter.; type: functional; details: 30 µM
[8] = target: T4, Tyrosyl-tRNA synthetase, putative (Trypanosoma cruzi (strain CL Brener)) (UniProt Q4DSP6); assay: Trypanosoma cruzi tyrosyl tRNA synthetase (TcYRS) _High Tyrosine SOP; type: functional; details: 30 µM; note: in the data most compounds retested in dose-response had high values
T4 sequence (whole entry): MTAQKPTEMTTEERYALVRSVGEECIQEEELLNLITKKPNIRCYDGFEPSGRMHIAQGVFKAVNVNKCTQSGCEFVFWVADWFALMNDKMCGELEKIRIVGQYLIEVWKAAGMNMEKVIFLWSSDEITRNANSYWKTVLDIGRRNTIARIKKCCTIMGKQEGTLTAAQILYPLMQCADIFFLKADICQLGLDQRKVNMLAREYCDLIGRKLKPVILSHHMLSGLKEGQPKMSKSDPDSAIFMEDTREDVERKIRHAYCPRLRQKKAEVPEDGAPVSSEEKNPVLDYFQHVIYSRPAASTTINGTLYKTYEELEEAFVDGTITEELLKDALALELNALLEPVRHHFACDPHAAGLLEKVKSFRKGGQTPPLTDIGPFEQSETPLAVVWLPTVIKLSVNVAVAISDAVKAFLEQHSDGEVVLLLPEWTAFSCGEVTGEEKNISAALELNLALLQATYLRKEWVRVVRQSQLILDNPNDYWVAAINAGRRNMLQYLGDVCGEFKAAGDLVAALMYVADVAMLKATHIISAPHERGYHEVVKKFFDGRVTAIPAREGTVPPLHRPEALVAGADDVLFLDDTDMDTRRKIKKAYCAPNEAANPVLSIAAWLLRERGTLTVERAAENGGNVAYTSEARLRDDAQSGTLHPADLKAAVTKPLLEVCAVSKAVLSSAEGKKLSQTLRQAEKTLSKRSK

[9] = target: T4, Tyrosyl-tRNA synthetase, putative (Trypanosoma cruzi (strain CL Brener)); assay: Trypanosoma cruzi tyrosyl tRNA synthetase (TcYRS) SOP; type: functional; details: 30 µM
[10] = target: Chromo domain-containing protein 1 (Saccharomyces cerevisiae (strain ATCC 204508 / S288c) (Baker's yeast)) (UniProt P32657); assay: ScCHD-1 Enzyme Inhibition Assay; type: functional; details: 30 µM; note: in the data most compounds retested in dose-response had high values
Chain of Chromo domain-containing protein 1 (Saccharomyces cerevisiae (strain ATCC 204508 / S288c) (Baker's yeast)) (P32657 whole entry, the tested form may be a part): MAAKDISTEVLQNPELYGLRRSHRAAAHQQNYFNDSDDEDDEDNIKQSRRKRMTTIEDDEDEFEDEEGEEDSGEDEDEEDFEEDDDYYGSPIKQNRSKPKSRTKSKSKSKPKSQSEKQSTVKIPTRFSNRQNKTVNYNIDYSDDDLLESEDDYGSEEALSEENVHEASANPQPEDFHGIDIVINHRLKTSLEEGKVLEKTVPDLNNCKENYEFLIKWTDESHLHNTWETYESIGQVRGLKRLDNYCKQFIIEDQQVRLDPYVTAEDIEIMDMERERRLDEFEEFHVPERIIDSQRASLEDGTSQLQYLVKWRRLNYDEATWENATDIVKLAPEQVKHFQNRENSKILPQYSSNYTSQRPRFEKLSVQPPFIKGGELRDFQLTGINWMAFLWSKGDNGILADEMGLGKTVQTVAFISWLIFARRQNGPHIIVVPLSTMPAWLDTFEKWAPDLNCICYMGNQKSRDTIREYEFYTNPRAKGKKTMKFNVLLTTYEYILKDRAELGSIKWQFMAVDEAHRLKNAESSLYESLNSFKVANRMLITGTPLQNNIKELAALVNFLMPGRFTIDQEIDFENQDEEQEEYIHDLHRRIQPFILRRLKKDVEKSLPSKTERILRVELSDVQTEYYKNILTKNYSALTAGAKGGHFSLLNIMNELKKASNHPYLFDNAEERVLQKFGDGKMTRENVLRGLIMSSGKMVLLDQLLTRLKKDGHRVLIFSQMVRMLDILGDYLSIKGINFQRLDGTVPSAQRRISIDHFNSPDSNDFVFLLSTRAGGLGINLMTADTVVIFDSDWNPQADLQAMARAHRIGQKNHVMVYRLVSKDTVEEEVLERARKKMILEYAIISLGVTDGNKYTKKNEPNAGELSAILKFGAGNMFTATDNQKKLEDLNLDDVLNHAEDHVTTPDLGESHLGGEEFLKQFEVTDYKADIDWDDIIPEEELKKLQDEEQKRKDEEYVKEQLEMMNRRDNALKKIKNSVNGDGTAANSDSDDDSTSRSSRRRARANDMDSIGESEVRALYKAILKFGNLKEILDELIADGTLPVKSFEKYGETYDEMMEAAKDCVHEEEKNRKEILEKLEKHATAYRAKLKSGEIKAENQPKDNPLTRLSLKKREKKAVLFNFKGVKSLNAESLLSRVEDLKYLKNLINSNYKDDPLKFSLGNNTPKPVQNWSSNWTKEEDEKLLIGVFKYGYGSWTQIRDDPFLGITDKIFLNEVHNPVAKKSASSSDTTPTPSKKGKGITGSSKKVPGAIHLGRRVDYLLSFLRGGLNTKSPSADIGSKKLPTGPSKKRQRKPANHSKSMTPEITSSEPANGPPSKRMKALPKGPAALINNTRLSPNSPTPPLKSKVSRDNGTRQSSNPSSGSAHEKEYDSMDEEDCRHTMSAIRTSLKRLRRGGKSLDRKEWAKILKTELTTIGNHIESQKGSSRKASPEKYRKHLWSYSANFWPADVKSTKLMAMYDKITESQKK

Chain of Sialic acid-binding Ig-like lectin 9 (Homo sapiens) (Q9Y336 whole entry): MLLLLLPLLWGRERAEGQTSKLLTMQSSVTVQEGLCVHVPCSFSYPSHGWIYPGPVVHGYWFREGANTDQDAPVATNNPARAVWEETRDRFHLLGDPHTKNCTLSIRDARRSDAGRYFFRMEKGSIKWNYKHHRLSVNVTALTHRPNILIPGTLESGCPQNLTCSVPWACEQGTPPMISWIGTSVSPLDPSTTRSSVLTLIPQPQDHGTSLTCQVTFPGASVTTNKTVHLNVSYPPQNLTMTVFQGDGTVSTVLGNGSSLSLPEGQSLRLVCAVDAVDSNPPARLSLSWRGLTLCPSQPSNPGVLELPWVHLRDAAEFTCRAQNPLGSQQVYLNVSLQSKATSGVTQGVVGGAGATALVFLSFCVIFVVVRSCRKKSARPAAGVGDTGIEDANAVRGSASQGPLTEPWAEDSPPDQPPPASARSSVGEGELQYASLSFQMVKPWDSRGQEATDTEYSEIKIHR
Chain of Protein translocase subunit SecA (Escherichia coli (strain K12)) (P10408 whole entry): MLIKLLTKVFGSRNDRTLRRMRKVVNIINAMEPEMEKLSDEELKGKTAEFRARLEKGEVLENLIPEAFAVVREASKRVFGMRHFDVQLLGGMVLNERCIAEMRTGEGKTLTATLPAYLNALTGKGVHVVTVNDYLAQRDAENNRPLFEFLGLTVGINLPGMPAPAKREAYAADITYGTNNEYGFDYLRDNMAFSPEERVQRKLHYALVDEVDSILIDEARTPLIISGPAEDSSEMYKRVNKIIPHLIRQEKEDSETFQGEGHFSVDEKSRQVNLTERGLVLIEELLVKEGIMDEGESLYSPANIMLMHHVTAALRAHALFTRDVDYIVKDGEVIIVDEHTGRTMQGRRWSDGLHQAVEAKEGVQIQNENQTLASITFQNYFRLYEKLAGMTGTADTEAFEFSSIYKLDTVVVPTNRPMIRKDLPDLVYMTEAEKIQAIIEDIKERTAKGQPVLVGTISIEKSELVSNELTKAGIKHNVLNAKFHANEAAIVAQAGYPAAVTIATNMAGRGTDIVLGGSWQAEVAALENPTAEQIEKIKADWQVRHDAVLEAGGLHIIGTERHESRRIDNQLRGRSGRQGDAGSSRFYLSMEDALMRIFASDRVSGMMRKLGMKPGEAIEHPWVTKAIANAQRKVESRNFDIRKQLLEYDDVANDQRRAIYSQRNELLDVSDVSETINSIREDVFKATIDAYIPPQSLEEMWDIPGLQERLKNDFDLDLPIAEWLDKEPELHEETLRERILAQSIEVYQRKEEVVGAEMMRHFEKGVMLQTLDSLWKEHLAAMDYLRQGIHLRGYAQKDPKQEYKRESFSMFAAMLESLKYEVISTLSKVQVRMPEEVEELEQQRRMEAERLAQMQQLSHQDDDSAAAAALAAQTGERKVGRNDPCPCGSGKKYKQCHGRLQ

Row | SMILES | Percent Effect [1] [%] | Percent Effect [2] [%] | Percent Effect [3] [%] | Percent Effect [4] [%] | Percent Effect [5] [%] | Percent Effect [6] [%] | Percent Effect [7] [%] | Percent Effect [8] [%] | Percent Effect [9] [%] | Percent Effect [10] [%]
1 | CN(C)Cc1ccc(C2CCCCN2C(=O)c2cccc(CO)n2)cc1 (stereo not given) | -5.85 | 13.5 | 26.3 | 9.8 | 23.4 | 9.25 | 8.84 | 6.92 | 14.6 | 80.3
2 | Cc1ncsc1-c1nnc(C2CCN(CC3CCCCC3)CC2)o1 | 1.3 | 14.7 | -11.6 | -1.97 | 0.443 | 14.8 | 25.8 | -3.17 | 5 | -21.3
3 | COC(=O)Cn1c(=O)nc2n1C(=O)N(c1ccccc1)C2 | -4.54 | 5.41 | -1.57 | -7.27 | 5.94 | 9.76 | 17 | 3.72 | 9.76 | -2.64
4 | CNC(=O)CCCNCc1c(C)nn(C)c1N(C)C | -0.3 | 0 | 14.5 | 1.22 | 2.87 | 2.3 | -12.6 | 2.39 | 1.21 | -2.02
5 | CN(C)C(=O)[C@@H]1C[C@@H]2CCN(Cc3ccc4c(c3)OCO4)C[C@@H]2O1 | -2.52 | -1.3 | -0.448 | -1.07 | -2.83 | 6.62 | -0.537 | -2.63 | -2.56 | -0.196
6 | O=S(=O)(c1ccccc1Cl)N1CCc2nc(C3CCNCC3)ncc2C1 | -4.22 | 1.33 | 8.22 | 3.75 | -1.33 | 12.2 | 34.8 | 6.35 | 12.5 | -26.2
7 | CC(C)CC(CNC(=O)NCc1cc[nH]n1)N1CCOCC1 (stereo not given) | -1.69 | 17.9 | -27 | 7.04 | 0.82 | 17.8 | 11.6 | 4.31 | 20.5 | 25
8 | CN(C)CCOCC1CN(Cc2ccsc2)Cc2ccnn2C1 (stereo not given) | -2.84 | -1.3 | 1.33 | -3.41 | -1.62 | 2.21 | -1.71 | 1.58 | 2.56 | 0.0554
9 | Cc1nn(C)c(N2CCOCC2)c1CNC1CCc2cc(F)ccc21 (stereo not given) | -1.4 | 20.8 | 4.82 | -2.8 | 11.7 | 7.72 | 0.31 | 6.86 | 18.8 | -4.69
10 | CCc1ccc(O)c(C(=O)NC2CCN(Cc3ccncc3)CC2)c1 | -1.01 | 12.8 | -9.09 | -4.98 | 1.64 | 5.55 | 44.9 | 1.44 | 8.43 | -6.65
11 | CC(C)N(Cc1nc2c(cnn2C)c(=O)[nH]1)c1ccccc1 | -2.48 | 10.3 | -5.08 | 5.54 | 4.1 | 1.96 | 7.17 | 5.26 | 18.1 | -3.23
